Laboratory results published in PubChem BioAssay.
Calls of active or inactive are those of the source. Unless noted, how the calls were made is not given here.

How the values were obtained:
[1] = system: Wnt5a (protein binding on small-molecule microarray); test: Wnt5a binders on small-molecule microarray, primary screen, biophysical, 635/667 nm fluorescence (AID 1142); settings: 635 nm fluorescence, higher = more signal;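 further: fluorescence read at 667 nm with signal to noise per printed feature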
[2] = cell viability in Huh7 cells, primary screen, cytotoxicity control for HCV replication inhibitor project, CellTiter-Glo luminescence, basal, 48 h (AID 1143); settings: Huh7 HCV replicon, higher = more signal, called active from +8 up or from −8 down;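 further: Huh7 hepatoma cells carrying a hepatitis C replication reporter with no stimulus; test concentration not given here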
[3] = P. aeruginosa biofilm formation inhibitors, primary screen, PAO1 strain, BacTiter-Glo luminescence, LB-PBS (AID 1144); settings: 12 h, higher = more signal
[4] = CREB reporter modulators without forskolin, primary screen, cell-based, PC12, CRE-LacZ reporter, unstimulated (AID 1145); settings: no forskolin, luminescence, 4.5 h, higher = more signal, called active from +8 up or from −8 down
[5] = CREB reporter modulators under forskolin, primary screen, cell-based, PC12, CRE-LacZ reporter, forskolin-stimulated (AID 1146); settings: luminescence, 4.5 h, higher = more signal, called active from +8 up or from −8 down;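 further: PC12 cells with 6xCRE LacZ reporter stimulated by forskolin 10 µM; beta-galactosidase reporter signal reflecting CREB driven transcription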
[6] = molecular target: Streptavidin (Streptomyces avidinii) (UniProt P22629); test: streptavidin binders on small-molecule microarray, primary screen, artefact control for SMM compound annotation, biophysical, 635/667 nm fluorescence (AID 1147); settings: streptavidin binding, higher = more signal;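 further: signal reflects streptavidin binding to arrayed compounds as a control protein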
Sequence of Streptavidin (Streptomyces avidinii) (P22629 whole entry, looked up): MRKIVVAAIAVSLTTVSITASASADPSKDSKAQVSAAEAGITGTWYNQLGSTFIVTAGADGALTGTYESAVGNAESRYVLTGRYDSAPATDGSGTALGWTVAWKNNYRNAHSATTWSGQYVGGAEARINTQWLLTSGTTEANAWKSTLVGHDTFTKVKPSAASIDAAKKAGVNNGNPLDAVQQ

[7] = small-molecule binders of probe aInhba, primary screen, biochemical, small-molecule microarray, 635/667 nm fluorescence (AID 1148); settings: higher = more signal;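 further: score merges 667nm spot fluorescence with signal-to-noise for antibody binding to printed compounds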
[8] = molecular target: Torsin-1A (Homo sapiens) (UniProt O14656); test: torsin A binders from cell lysate, primary screen, small-molecule microarray, wild-type, 635/667 nm (AID 1149); settings: COS7 hTOR1A-WT lysate, 635 nm fluorescence, higher = more signal
Sequence of Torsin-1A (Homo sapiens) (O14656 whole entry, looked up): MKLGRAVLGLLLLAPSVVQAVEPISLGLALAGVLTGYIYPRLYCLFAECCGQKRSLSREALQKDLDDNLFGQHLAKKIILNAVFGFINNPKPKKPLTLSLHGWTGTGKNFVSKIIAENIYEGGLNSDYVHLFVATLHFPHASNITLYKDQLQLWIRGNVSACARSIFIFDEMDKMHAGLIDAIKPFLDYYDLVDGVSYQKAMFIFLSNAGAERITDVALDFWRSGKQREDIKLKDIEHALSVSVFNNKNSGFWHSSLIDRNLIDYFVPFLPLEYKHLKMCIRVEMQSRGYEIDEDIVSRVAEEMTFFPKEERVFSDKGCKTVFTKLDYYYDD

[9] = molecular target: Torsin-1A (Homo sapiens) (UniProt O14656); test: small-molecule binders of mutant TOR1A in lysate, primary screen, cell lysate, small-molecule microarray, COS7 lysate, 635/667 nm fluorescence (AID 1150); settings: COS7 hTOR1A mutant lysate, 635 nm fluorescence, higher = more signal;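 further: score pools 667 nm emission and signal to noise measuring lysate protein binding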
[10] = system: Sonic hedgehog protein (Shh); test: small-molecule binders of Shh protein, primary screen, biochemical, small-molecule microarray, 635/667 nm fluorescence (AID 1151); settings: small-molecule microarray binding, 635 nm fluorescence; higher = more signal;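 further: Shh protein binding to compounds spotted on small-molecule microarray slides; score combines spot fluorescence intensity with signal-to-noise across triplicate slides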
[11] = E. coli DRC41 culture turbidity changes, primary screen, E. coli filamentation inducer project, strain DRC41, OD650, 48 h (AID 1152);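 further: E. coli MC1000 strain DRC41 lacking acrAB efflux pump and sulA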; settings: E. coli DRC41 (acrAB sulA), higher = more signal, called active from +8 up or from −8 down
[12] = small-molecule binders of probe aLefty1, primary screen, biochemical, small-molecule microarray, 635/667 nm fluorescence (AID 1153); settings: higher = more signal;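 further: score merges spot fluorescence with signal-to-noise ratio from the scanned slide images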
[13] = PSAC antagonists in infected red cells, primary screen, cell-based, P. falciparum Indochina, OD700, 1 h (AID 1154); settings: P. falciparum Indochina infected RBC osmotic lysis, higher = more signal, called active from +8 up or from −8 down
[14] = PSAC antagonists in infected red cells, primary screen, cell-based, P. falciparum Indochina, OD700, 2 h (AID 1155);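 further: lysis reports solute entry through the parasite surface anion channel PSAC; channel blockers reduce lysis of infected cells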; settings: P. falciparum Indochina infected erythrocytes, osmotic lysis OD700; higher = more signal, called active from +8 up or from −8 down
[15] = osmotic lysis modulators in infected erythrocytes, primary screen, PSAC antagonist project, cell-based, P. falciparum Indochina, OD700, 3 h (AID 1156); settings: higher = more signal, called active from +8 up or from −8 down
[16] = PSAC antagonists in infected red cells, primary screen, cell-based, P. falciparum Indochina, OD700, 18 h (AID 1157); settings: P. falciparum Indochina infected erythrocytes, osmotic lysis OD700, 18 h; higher = more signal, called active from +8 up or from −8 down
[17] = modulators of S6 phosphorylation in cells, primary screen, cell-based, A549, cytoblot, luminescence, serum-stimulated (AID 1158); settings: A549 phospho-S6 cytoblot, 5 h, higher = more signal;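 further: serum-stimulated A549 lung adenocarcinoma cells; signal is phosphorylated S6 detected by cytoblot immunostaining with HRP secondary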
[18] = molecular target: NADPH oxidase 2 (Homo sapiens) (UniProt P04839); test: NOX2-dependent H2O2 signal modulators, primary screen, NOX inhibitor project, cell-based, HEK293-NOX2, PMA-stimulated, Amplex Red fluorescence (AID 1159); settings: 45 min, higher = more signal, called active from +8 up or from −8 down; further: test concentration not given here
Sequence of NADPH oxidase 2 (Homo sapiens) (P04839 whole entry, looked up): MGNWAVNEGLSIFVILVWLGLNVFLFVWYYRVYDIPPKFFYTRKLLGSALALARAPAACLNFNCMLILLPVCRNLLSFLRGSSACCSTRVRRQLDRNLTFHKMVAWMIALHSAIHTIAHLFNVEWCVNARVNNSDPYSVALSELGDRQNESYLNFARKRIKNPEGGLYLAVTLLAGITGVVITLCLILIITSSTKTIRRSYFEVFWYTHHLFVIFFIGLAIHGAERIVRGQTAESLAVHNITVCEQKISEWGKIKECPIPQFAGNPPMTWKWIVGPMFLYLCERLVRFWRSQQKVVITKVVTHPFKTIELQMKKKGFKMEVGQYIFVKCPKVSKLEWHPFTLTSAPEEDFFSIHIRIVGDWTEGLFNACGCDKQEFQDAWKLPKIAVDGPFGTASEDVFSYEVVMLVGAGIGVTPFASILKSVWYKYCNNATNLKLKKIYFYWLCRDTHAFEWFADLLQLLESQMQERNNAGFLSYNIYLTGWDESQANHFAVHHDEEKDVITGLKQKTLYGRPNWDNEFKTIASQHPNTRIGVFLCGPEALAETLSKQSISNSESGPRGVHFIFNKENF

[19] = molecular target: NADPH oxidase 4 (Homo sapiens) (UniProt Q9NPH5); test: NOX4-dependent H2O2 signal modulators, primary screen, NOX inhibitor project, cell-based, HEK293-NOX4, tetracycline-induced, Amplex Red fluorescence (AID 1160); settings: 45 min, higher = more signal, called active from +8 up or from −8 down
Sequence of NADPH oxidase 4 (Homo sapiens) (Q9NPH5 whole entry, looked up): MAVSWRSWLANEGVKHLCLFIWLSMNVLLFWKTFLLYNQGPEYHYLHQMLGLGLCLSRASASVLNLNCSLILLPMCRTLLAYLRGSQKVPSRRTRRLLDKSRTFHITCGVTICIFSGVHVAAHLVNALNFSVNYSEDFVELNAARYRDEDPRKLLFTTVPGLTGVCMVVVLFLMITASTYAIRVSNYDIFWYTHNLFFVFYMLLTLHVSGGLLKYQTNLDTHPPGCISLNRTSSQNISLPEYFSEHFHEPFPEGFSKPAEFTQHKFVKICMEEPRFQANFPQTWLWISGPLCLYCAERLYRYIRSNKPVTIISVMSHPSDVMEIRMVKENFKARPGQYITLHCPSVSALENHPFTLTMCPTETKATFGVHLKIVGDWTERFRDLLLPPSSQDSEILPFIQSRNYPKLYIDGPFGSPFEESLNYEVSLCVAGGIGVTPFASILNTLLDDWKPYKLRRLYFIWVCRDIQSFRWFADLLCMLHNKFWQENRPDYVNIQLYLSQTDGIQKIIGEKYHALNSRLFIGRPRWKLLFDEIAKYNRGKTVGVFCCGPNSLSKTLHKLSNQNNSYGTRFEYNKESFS

[20] = molecular target: NADPH oxidase 5 (Homo sapiens) (UniProt Q96PH1); test: NOX5-dependent H2O2 signal modulators, primary screen, NOX inhibitor project, cell-based, HEK293-NOX5, Amplex Red fluorescence (AID 1161); settings: HEK293-NOX5, ionomycin, 45 min, higher = more signal
Sequence of NADPH oxidase 5 (Homo sapiens) (Q96PH1 whole entry, looked up): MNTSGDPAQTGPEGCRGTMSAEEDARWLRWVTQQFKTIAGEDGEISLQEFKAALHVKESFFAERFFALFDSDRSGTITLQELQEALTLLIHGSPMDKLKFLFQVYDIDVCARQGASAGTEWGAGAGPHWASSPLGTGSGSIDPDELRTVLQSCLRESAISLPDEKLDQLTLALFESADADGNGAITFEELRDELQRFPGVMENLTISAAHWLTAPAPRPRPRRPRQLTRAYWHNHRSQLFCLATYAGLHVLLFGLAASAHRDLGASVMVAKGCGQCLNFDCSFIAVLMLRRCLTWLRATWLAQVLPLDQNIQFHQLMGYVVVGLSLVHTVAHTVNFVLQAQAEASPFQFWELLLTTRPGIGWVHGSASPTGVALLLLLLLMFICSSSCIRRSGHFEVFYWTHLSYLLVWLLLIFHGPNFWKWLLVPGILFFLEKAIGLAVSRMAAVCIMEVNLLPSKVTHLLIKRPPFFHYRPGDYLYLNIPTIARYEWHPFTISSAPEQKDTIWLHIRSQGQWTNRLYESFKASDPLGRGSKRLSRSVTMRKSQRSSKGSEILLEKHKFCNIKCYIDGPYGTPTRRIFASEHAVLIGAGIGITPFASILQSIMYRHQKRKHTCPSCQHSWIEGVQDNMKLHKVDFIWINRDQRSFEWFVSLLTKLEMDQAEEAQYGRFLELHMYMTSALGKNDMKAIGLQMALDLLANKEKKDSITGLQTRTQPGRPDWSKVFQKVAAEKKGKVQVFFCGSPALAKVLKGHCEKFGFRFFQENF

Structure (SMILES)	composite z-score [1]	z-score [2]	z-score [3]	z-score [4]	z-score [5]	composite z-score [6]	composite z-score [7]	composite z-score [8]	composite z-score [9]	composite z-score [10]	z-score [11]	composite z-score [12]	z-score [13]	z-score [14]	z-score [15]	z-score [16]	z-score [17]	z-score [18]	z-score [19]	z-score [20]
COc1cc(CO)cc(I)c1O[C@H]1C=C(C(=O)NCCO)C[C@@H](NCC2CCCCC2)[C@@H]1O	-0.042	-0.731 (inactive)	-0.893 (inactive)	-0.0534 (inactive)	-0.269 (inactive)	0.0581	0.0422	-0.549	-0.262	-0.397	2.19 (inactive)	-0.313	1.35 (inactive)	0.94 (inactive)	0.996 (inactive)	0.183 (inactive)	1.06	0.132 (inactive)	0.97 (inactive)	1.04
COC(=O)[C@@]1(Cc2ccc(OC)cc2)[C@H]2c3cc(C(=O)N4CCCC4)n(Cc4ccc(S(C)(=O)=O)cc4)c3C[C@H]2CN1C(=O)c1ccccc1	0.21	-0.86 (inactive)	-0.0122 (inactive)	-0.185 (inactive)	-0.755 (inactive)	1.73	0.102	0.272	0.422	-1.12	-1.08 (inactive)	0.315	2.29 (inactive)	0.326 (inactive)	0.6 (inactive)	0.617 (inactive)	-0.688	0.385 (inactive)	-0.389 (inactive)	-1.7
CCCCC(=C=CC[C@H](O)c1ccc(OCCO)cc1)C[C@H](O)COCc1ccccc1	-0.0866	-0.92 (inactive)	0.403 (inactive)	10.3 (active)	0.434 (inactive)	-0.499	-0.145	-0.327	0.388	0.571	-0.088 (inactive)	-0.235	18.2 (active)	3.18 (inactive)	0.871 (inactive)	1.02 (inactive)	-0.881	-0.751 (inactive)	-0.446 (inactive)	-2.05
O=C(CS)NCCCCCNC(=O)[C@@H]1C[C@@H]2C(=O)N[C@@H](Cc3ccccc3)C(=O)N2[C@@H]1c1cccc(OCCO)c1	0.409	-0.497 (inactive)	-0.042 (inactive)	0.7 (inactive)	0.432 (inactive)	-0.0307	-0.787	0.7	1.31	1.49	-0.145 (inactive)	-1.01	2.5 (inactive)	0.148 (inactive)	-0.395 (inactive)	-0.0429 (inactive)	-0.16	1.73 (inactive)	0.924 (inactive)	0.226
C=C(/C(=C/C[C@@H](OC(C)=O)c1ccc(OCCO)cc1)c1cc(C(=O)OC)ccc1OC)C(C)C	-0.0426	-2.02 (inactive)	1.03 (inactive)	3.85 (inactive)	-0.27 (inactive)	-0.124	0.167	0.856	0.693	1.41	-0.2 (inactive)	0.0794	8.16 (active)	1.11 (inactive)	1.24 (inactive)	0.774 (inactive)	-0.219	-0.323 (inactive)	-0.645 (inactive)	-1.87
COc1ccc([Si](C)(C)[C@H]2[C@H](CC(=O)N3Cc4ccccc4C[C@H]3CO)O[C@@]3(C(=O)N(Cc4ccc(N5C(=O)c6cccc7cccc5c67)cc4)c4ccccc43)[C@@H]2C)cc1	-0.108	-4.09 (inactive)	-0.67 (inactive)	1.04 (inactive)	-1.35 (inactive)	0.294	0.0102	-0.0784	0.837	1.66	0.315 (inactive)	0.0771	4.25 (inactive)	1.36 (inactive)	1.67 (inactive)	1.09 (inactive)	0.412	-0.327 (inactive)	0.252 (inactive)	-1.66
CC(C)c1ccc(NN2C(C(O)Cc3ccccc3)C=CC3C(=O)N(c4ccccc4)C(=O)C32)cc1 (stereo not given)	0.204	-0.695 (inactive)	-0.221 (inactive)	0.243 (inactive)	2.48 (inactive)	1.87	-0.152	0.14	0.815	-0.154	-1.76 (inactive)	0.181	1.93 (inactive)	1.31 (inactive)	0.127 (inactive)	1.05 (inactive)	-1.27	-0.343 (inactive)	-3.62 (inactive)	-2.69
NC(=O)[C@H]1[C@@H]2C(=O)O[C@@H](c3ccccc3)[C@@H](c3ccccc3)N2[C@@H](c2ccc(O)cc2)[C@]12C(=O)Nc1ccc(C#CC3=CCCCC3)cc12	-0.0856	-3.73 (inactive)	0.363 (inactive)	0.478 (inactive)	0.731 (inactive)	0.185	-0.128	0.509	0.721	1.19	-1.35 (inactive)	0.145	3.07 (inactive)	1.45 (inactive)	0.28 (inactive)	1.4 (inactive)	-0.425	1.18 (inactive)	0.425 (inactive)	0.563
